# D3 ag = qHTS of D3 Dopamine Receptor Agonist: qHTS. D3R DiscoveRx beta-arrestin cells, luminescence, 90 min. max activation, %. actives 0.58% (n = 410,000); in the data active means max activation above about 30%; further: 0% is about no effect
#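 Agonist-mode cell screen: cells plated at 1500/well and incubated overnight at 37 °C, then exposed to library compounds for 90 min at 37 °C. Detection reagent was added for 30–60 min at room temperature, and luminescence was read.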
# D1 antag = Antagonist of Human D 1 Dopamine Receptor: qHTS; actives 3.2% (n = 360,000); AID 504652, 2011; D(1A) dopamine receptor (Homo sapiens), P21728; HEK293 TREx D1 cells, calcium flux, dopamine EC80; active compounds read low; activity change, negative = inhibition, % at 10 µM; in the data active means activity change below about -30%; further: on the % scale 0 is the no-effect control and ±100 the full control effect
# Target sequence (P21728 whole entry, looked up): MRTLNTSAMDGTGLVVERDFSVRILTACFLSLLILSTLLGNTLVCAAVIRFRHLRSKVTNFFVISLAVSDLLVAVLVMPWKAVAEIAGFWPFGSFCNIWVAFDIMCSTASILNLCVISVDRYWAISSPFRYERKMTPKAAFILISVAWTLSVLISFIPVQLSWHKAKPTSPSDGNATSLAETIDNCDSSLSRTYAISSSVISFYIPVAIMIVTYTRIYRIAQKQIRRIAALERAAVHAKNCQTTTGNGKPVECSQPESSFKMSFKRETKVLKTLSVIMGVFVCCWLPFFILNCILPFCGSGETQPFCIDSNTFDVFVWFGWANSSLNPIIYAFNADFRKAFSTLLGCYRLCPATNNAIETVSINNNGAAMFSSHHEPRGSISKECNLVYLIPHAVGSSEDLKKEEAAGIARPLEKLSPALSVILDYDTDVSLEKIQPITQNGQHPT
#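 Cells carrying a force-coupled, tetracycline-inducible human D1 receptor report calcium flux. Each well gets a 10 s baseline, compound with 180 s monitoring, then an EC80 dopamine stimulus with a second 180 s kinetic read.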
# D1 ag = Allosteric Agonists of the Human D1 Dopamine Receptor: qHTS; HEK293 T-REx D1 cells, calcium flux, agonist mode; activation, % at 2 µM; actives 1% (n = 360,000); AID 504660, 2011; in the data active means activation above about 30%; further: 0% is about no effect
#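 Agonism was scored from calcium flux recorded over 180 s (1 read/s) after pintool compound addition, following a 10-cycle baseline. Cells were inducible force-coupled HEK293 TREx D1, plated overnight at 30 C and loaded with no-wash calcium dye.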
# D1 potentiator = Potentiators of Human D1 Dopamine Receptor: qHTS. D(1A) dopamine receptor (Homo sapiens), P21728. HEK293 TREx D1 cells, calcium flux, dopamine EC20 potentiation. potentiation, % at 10 µM. actives 0.036% (n = 360,000); in the data active means potentiation above about 30%; further: 0% is about no effect
# D3 antag = qHTS of D3 Dopamine Receptor Antagonist: qHTS; actives 2.5% (n = 360,000); max response, negative = inhibition, %; D(3) dopamine receptor (Homo sapiens), P35462; D3R cells, DiscoveRx beta-arrestin luminescence, antagonist mode; active compounds read low; AID 652054, 2013; in the data active means max response below about -50%; inconclusive means no clear call, values can overlap the other calls; further: on the % scale 0 is the no-effect control and ±100 the full control effect
#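 Cells expressing the human receptor were seeded at 1500 cells/well, incubated overnight at 37 degrees C in 5% CO2, then exposed to library compounds with dopamine controls for 90 minutes at 37 degrees C before luminescent detection.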
# Active calls of the source: *; ? = inconclusive; nt = no result shown; ! = a repeat was not active. Hits are enriched below; roughly 6% of the tested compounds scored in any of these assays.
SMILES,D3 ag,D1 antag,D1 ag,D1 potentiator,D3 antag
COc1cccc(NC(=O)Cn2c(=O)n(CC(=O)NCCc3ccccc3)c(=O)c3sccc32)c1,-17.0,-3.7,10.1,0.8,nt
COc1cc(CN(C(=O)Nc2cccc(Cl)c2)c2ccccn2)cc(OC)c1OC,0.1,-9.0,1.0,-0.5,nt
CCOC(=O)c1[nH]c2ccccc2c1NC(=O)c1ccc(OC(C)C)cc1,13.2,-3.3,2.4,1.2,nt
O=c1ccc(OCCOc2ccccc2)nn1-c1ccccc1,-0.6,-3.0,3.1,-5.4,10.7
C#C[C@]1(O)CC[C@H]2[C@@H]3CCc4cc(OC5CCCC5)ccc4[C@H]3CC[C@@]21C,9.7,5.3,7.7,-1.8,84.2
CCOC(=O)C1(CCOc2ccccc2)CCN(Cc2ccc(O)c(OC)c2)CC1,-18.5,-24.2,16.3,4.1,?
CCC(C(=O)OCC(=O)N1CCN(S(=O)(=O)c2ccc(C)cc2C)CC1)c1ccccc1 (centres undefined),4.8,-2.7,48.9*,nt,-18.0
O=C(CN1CCCCC1)Nc1cccc([N+](=O)[O-])c1,-18.4,0.4,-0.1,-1.2,-62.1*
COc1ccc(C(C(=O)NC2CCCC2)n2c(C3CCN(C(C)=O)CC3)nc3ccccc32)cc1 (centres undefined),-7.6,nt,nt,nt,-50.2*
CCC(NC(=O)c1cc(COc2cc(C)c(Cl)c(C)c2)on1)c1ccncc1 (centres undefined),-1.4,65.3,35.7*,-4.4,6.7
Cc1ccc(C)c(NS(=O)(=O)c2cc3c(cc2Cl)NC(=O)CO3)c1,-7.1,-16.6,-0.3,0.0,nt
Cc1ccc2nc(SCC(=O)Nc3cccc([N+](=O)[O-])c3)[nH]c2c1,-17.5,-6.5,0.1,-4.1,-52.1*
CC(=O)c1ccc(OCCCC(=O)Nc2cc(S(=O)(=O)N(C)C)ccc2C)cc1,-15.2,-14.5,8.8,-4.7,3.1
CCOC(=O)c1sc2nc(CSc3ccccc3)nc(N3CCC(C(N)=O)CC3)c2c1C,-18.0,11.7,18.8,-2.7,-7.6
C#C[C@]1(O)CC[C@H]2[C@@H]3CCc4cc(OC)ccc4[C@H]3CC[C@@]21C,30.0*!,-19.3,1.6,-3.7,79.3
CC(=O)c1ccc(Nc2cc(C)nc3c(C)cccc23)cc1,-0.9,-31.2*,9.7,-3.0,-6.6
O=C(CN1CCCC1)N1CCCc2ccccc21,-12.6,-2.5,-0.2,3.8,?
Cc1ccc(NS(=O)(=O)c2ccc(C)c(NC(=O)COc3ccccc3)c2)c(C)c1,-1.6,-46.1*,-1.8,-11.3,2.5
Cc1nnc(SCC(=O)N2CC(=O)Nc3ccccc32)n1Cc1ccccc1,-6.1,-6.6,1.3,5.6,-66.2*
Cc1cc(C)c(C#N)c(N2CCN(Cc3ccccc3)CC2)n1,-59.8,-13.7,3.2,-8.1,-92.8*
O=C(CSc1oc(-c2ccccc2)nc1S(=O)(=O)c1ccccc1)c1ccccc1,53.3*,27.2,5.8,1.1,nt
COc1ccc(S(=O)(=O)N(CC(=O)Nc2ccc3c(c2)OCO3)c2ccc(C)cc2)cc1,-4.4,7.4,-1.6,-1.4,nt
CC1CCCN(CCC(=O)c2ccc(Br)cc2)C1 (centres undefined),-15.1,9.8,2.2,-2.2,-1.0
Cc1cc(C)n(S(=O)(=O)c2ccc(C)c(C)c2)n1,-8.7,13.0,2.7,2.0,6.4
COc1cccc(C(=O)Nc2ccc(-c3nc4ccccc4s3)cc2Cl)c1,1.8,8.2,5.3,4.2,nt
SMILES,D3 ag,D1 antag,D1 ag,D1 potentiator,D3 antag
CCCCCn1c(-c2ccc(OC)c(OC)c2)nc2ccccc21,5.7,-46.6*,57.2*,-3.0,nt
Cc1ccccc1N1C(=O)c2sc3nc4c(c(=O)n3c2C1=O)CCC4,-3.1,5.0,0.7,0.6,-57.2*
CCOC(=O)CSC1=NC(=O)/C(=C\c2ccc(Cl)cc2)S1,-4.6,-0.5,100.3*,-2.8,-77.8*
COc1ccc([C@]23Cc4cc(OC)c(OC)cc4C(O2)C2=C(CC(C)(C)CC2=O)O3)cc1,nt,3.0,1.7,-1.9,nt
O=C(NC1CCCC1)C(c1ccncc1)N(CCCN1CCOCC1)C(=O)c1ccc(-c2ccccc2)[nH]1 (centres undefined),-2.5,4.2,0.1,9.6,-5.4
CC1Cc2ccccc2N1CC(=O)N(C)c1c(N)n(Cc2ccccc2)c(=O)[nH]c1=O (centres undefined),4.2,-7.8,3.9,-2.0,8.0
O=C(Nc1ccccc1)c1nc[nH]c1C(=O)N1CCN(c2ccccc2)CC1,19.9,nt,1.5,2.5,-13.4
CN1CCN(Cc2c(O)ccc3cc(-c4ccc(Cl)cc4)c(=O)oc23)CC1,-2.3,-15.3,32.3*,0.5,nt
O=C1C=C(c2cccc(CO)c2)C[C@@H](c2ccc3c(c2)OCO3)C1,6.3,nt,0.3,-0.5,-28.0
CCOc1ccc(NC(=O)c2c(NCc3sccc3C)sc3c2CCCCC3)cc1,-19.4,-7.1,0.5,-1.8,nt
Cc1cccc(S(=O)(=O)N2CCN(S(=O)(=O)c3ccc4c(c3)OCCO4)CC2)c1,nt,-3.7,5.2,1.8,nt
CCCc1cc(=O)oc2c(CN(CC)CC)c(O)c(Cl)cc12,19.2,-43.6*,2.6,8.7,22.5
CN(C)CCCOc1ccc(C(C)(C)c2ccccc2)cc1,-8.4,7.6,20.0,-5.7,-68.5*
Cc1cccc(C)c1-n1nnnc1C1(C)CCC(=O)N1CCCn1ccnc1 (centres undefined),-5.0,nt,nt,nt,-26.2
COC(=O)c1ccccc1NC(=S)NC(=O)C1CCCCC1,-3.5,-64.5*,2.5,-8.3,-18.2
Cc1cccc(N(C2C=CS(=O)(=O)C2)S(=O)(=O)c2ccccc2)c1 (centres undefined),-5.7,-59.5*,0.1,-5.0,-4.6
CCCc1cc(=O)oc2c(CN3CCN(C)CC3)c(O)ccc12,32.3*,4.6,0.8,5.3,5.0
CCCn1c(/C=C/c2cc[n+](C)cc2)nc2ccccc21,0.8,-24.0,4.3,-6.5,12.0
CSc1ncc(C(=O)Nc2cccc(C)c2C)c(C)n1,-7.2,-46.6*,-0.4,-2.9,1.8
CN1C(=O)C2(SCC(=O)N2c2ccc(F)cc2)c2ccccc21 (centres undefined),0.6,-16.0,5.5,-0.8,nt
COc1ccc(S(=O)(=O)NCC(c2ccco2)S(=O)(=O)c2cccs2)cc1C (centres undefined),0.8,nt,4.8,1.1,nt
COCCOCC(O)CN1CCN(c2ccccc2)CC1 (centres undefined),10.5,-11.4,0.9,-2.6,-77.8*
O=C1c2sc3nc4c(c(=O)n3c2C(=O)N1c1ccccc1)CCC4,-8.2,0.3,5.2,5.9,0.0
CCOc1cccc(C2c3[nH]c4ccccc4c3CCN2C(=O)Cc2cccc(OCC)c2OCC)c1 (centres undefined),7.0,12.7,4.7,3.5,nt

# Assay outcomes as filed in PubChem BioAssay.
